Experimental data reported in PubChem BioAssay.

assay: stimulators of insulin release from INS-1E, primary screen, cell-based, 5 mM glucose, NPC library (AID 1117329); conditions: rat INS-1E insulin secretion, at 10 µM, hits give high values;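 active = compound raises insulin release from rat beta cells at 5 mM glucose, no numeric limit stated; inactive = the rest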; also: reference of the scale not given here

Insulin secretion stimulation, inactive:
O=C(O)c1cc(O)c(O)c(O)c1 -0.6%
Cc1c(C(N)=O)cc([N+](=O)[O-])cc1[N+](=O)[O-] -3.2%
Nc1ccc(S(=O)(=O)Nc2ccc(Cl)nn2)cc1 1%
CCCc1cc(C(N)=S)ccn1 -1.7%
CCCCC(CC)CN1CN(CC(CC)CCCC)CC(C)(N)C1 (stereo not drawn) 6.1%
C[N+]12CCC(CC1)C(OC(=O)C(O)(c1ccccc1)c1ccccc1)C2 (stereo not drawn) -0.3%
C=CCSCC1Nc2cc(Cl)c(S(N)(=O)=O)cc2S(=O)(=O)N1 (stereo not drawn) -0.2%
Oc1c(Cl)cc(Cl)cc1Sc1cc(Cl)cc(Cl)c1O 5.2%
CCOc1ccc(Cc2nccc3cc(OCC)c(OCC)cc23)cc1OCC 1.2%
O=C1C(O)=C(O)C(=O)C(O)=C1O 1.9%
Oc1ccc(Cl)c2cccnc12 -2.1%
COc1ccc(C2C(=O)c3ccccc3C2=O)cc1 0.7%
C[C@@](Cc1ccc(O)c(O)c1)(NN)C(=O)O 0.3%
O=C(O)c1ccccc1OP(=O)(O)O 0.8%
Nc1ccc(N=Nc2ccccc2)c(N)n1 0.5%
C=CCc1ccc(O)c(OC)c1 4.7%
COc1ccc(-c2cc(C(F)F)nn2-c2ccc(S(N)(=O)=O)cc2)cc1F -0.6%
Cc1c(NC(=O)c2cccnc2)c(=O)n(-c2ccccc2)n1C -1%
COc1ccc2cc1Oc1ccc(cc1)C[C@H]1c3c(cc4c(c3Oc3cc5c(cc3OC)CCN(C)[C@@H]5C2)OCO4)CCN1C 5.5%
CN1CCCN=C1COC(=O)C(O)(c1ccccc1)C1CCCCC1 (stereo not drawn) 16.3%
O=C(OCC(O)CO)c1ccccc1Nc1ccnc2cc(Cl)ccc12 (stereo not drawn) 6.1%
Cc1cc(=O)[nH]c(=S)[nH]1 -0.5%
COc1cccc(OC)c1C(=O)N[C@@H]1C(=O)N2[C@@H]1SC(C)(C)[C@@H]2C(=O)O 0.6%
O=C1c2cccc(O)c2C(=O)c2c(O)cccc21 -2.2%
CC(=O)N(O)CCCCCNC(=O)CCC(=O)N(O)CCCCCNC(=O)CCC(=O)N(O)CCCCCN 1.8%
CC1(C)O[C@@H]2C[C@H]3[C@@H]4C[C@H](F)C5=CC(=O)CC[C@]5(C)[C@H]4[C@@H](O)C[C@]3(C)[C@]2(C(=O)CO)O1 6.1%
COc1cc(NS(=O)(=O)c2ccc(N)cc2)ncn1 4.3%
Cc1onc(-c2ccccc2)c1C(=O)N[C@@H]1C(=O)N2[C@@H]1SC(C)(C)[C@@H]2C(=O)O 6.3%
CCCCOc1ccc(CC(=O)NO)cc1 10.6%
CCC(=O)O[C@H]1[C@H](O[C@@H]2[C@@H](C)[C@H](O[C@H]3C[C@@](C)(OC)[C@@H](O)[C@H](C)O3)[C@@H](C)C(=O)O[C@H](CC)[C@@](C)(O)[C@H](O)[C@@H](C)C(=O)[C@H](C)C[C@@]2(C)O)O[C@H](C)C[C@@H]1N(C)C -1.7%
CC(=O)Nc1ccc(OCC(O)CNC(C)C)cc1 (stereo not drawn) 5.6%
Cc1c(N(C)CS(=O)(=O)O)c(=O)n(-c2ccccc2)n1C -0.6%
CC(=O)Nc1ccccc1 1%
O=C(CCCCC(=O)Nc1c(I)cc(I)c(C(=O)O)c1I)Nc1c(I)cc(I)c(C(=O)O)c1I -1.2%
O=C(O)c1ccccc1C(=O)Nc1ccc(S(=O)(=O)Nc2nccs2)cc1 -2.1%
Cc1c(NC(C)C)c(=O)n(-c2ccccc2)n1C 0.4%
CC[C@]12CCCN3CCc4c(n(c5ccccc45)[C@@](O)(C(=O)OC)C1)[C@@H]32 -1.7%
Cc1cc(C)cc(OCC2CNC(=O)O2)c1 (stereo not drawn) -0.5%
